Bioassay records as filed in PubChem.
Shown are actives, neighbours in structure and some others; about 1.3% of the full set was active somewhere.
COUP-TFII inh = NR2F2 transcriptional activity inhibitors, primary screen, cell-based, luciferase reporter, HEK293T, luminescence | HEK293T NGFI-A luciferase reporter | inhibition, % at 8.6 µM | hit rate 0.7% among 370,000 | AID 686940, 2013;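 active = inhibition above a per-plate cutoff, mean inhibition of test wells between control levels plus 3 SD, cut at about 38% in these data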;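 also: cells cotransfected with COUP-TFII expression vector driving the NGFI-A reporter; 0% = median of COUP-TF2 test wells and 100% = reporter-only cells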
Target sequence (P24468 whole entry, looked up): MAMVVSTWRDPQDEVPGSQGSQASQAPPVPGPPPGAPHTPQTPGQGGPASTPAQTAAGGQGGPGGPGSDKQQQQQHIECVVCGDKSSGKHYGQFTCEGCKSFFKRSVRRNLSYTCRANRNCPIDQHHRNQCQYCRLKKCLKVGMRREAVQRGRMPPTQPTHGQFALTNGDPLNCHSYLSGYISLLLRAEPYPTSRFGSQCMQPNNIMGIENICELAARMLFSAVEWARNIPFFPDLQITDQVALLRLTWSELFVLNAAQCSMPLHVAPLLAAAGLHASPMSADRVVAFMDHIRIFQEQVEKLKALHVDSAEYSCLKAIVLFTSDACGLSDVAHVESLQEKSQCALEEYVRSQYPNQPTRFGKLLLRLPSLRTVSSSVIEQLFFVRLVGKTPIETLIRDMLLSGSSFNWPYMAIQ
Gli-Sufu antag = Gli-Sufu pathway antagonists, primary screen, luciferase luminescence, Sufu-KO-LIGHT cells, uHTS. Sufu-KO-LIGHT fibroblasts, Gli luciferase reporter luminescence. AID 588413, 2011. hit rate 0.74% among 340,000. inhibition, % at 5 µM;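 active = inhibition above about 55%, limit read from the data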;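 also: 0% = DMSO-treated cells and 100% = wells with medium but no cells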
NCOA2 inhibitor = inhibition of GAL4-SRC2 driven luciferase reporter, primary screen, SRC2 inhibitor project, cell-based, luminescence; Nuclear receptor coactivator 2 (Homo sapiens), Q15596; HEK293 GAL4-SRC2 luciferase reporter; inhibition, % at 9 µM; hit rate 0.17% among 370,000;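 active = inhibition above the mean inhibition of all tested compounds plus 3 SD, set per campaign, cut at about 52% in these data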;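 also: 0% = DMSO treated cells and 100% = cells given Gossypol at 36 µM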
NCOA1 inh = SRC1 coactivator transcriptional activity inhibitors, primary screen, cell-based, luminescence; HEK293 GAL4-SRC1 luciferase reporter; AID 588354, 2011; hit rate 0.12% among 360,000; Nuclear receptor coactivator 1 (Homo sapiens), Q15788; inhibition, % at 3.6 µM;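 active = inhibition above the campaign mean plus 3 SD, with each screening campaign given its own cutoff, cut at about 60% in these data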;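 also: 0% = DMSO treated cells and 100% = gossypol at 36 µM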
NCOA3 inh = SRC3 coactivator transcriptional activity inhibitors, primary screen, cell-based, luminescence; hit rate 0.17% among 360,000; Nuclear receptor coactivator 3 (Homo sapiens), Q9Y6Q9; HEK293 GAL4-SRC3 luciferase reporter; inhibition, % at 3.6 µM; AID 588352, 2011;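 active = inhibition above a per-campaign cutoff, the mean of all compounds plus 3 SD, cut at about 60% in these data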;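 also: 0% = DMSO-treated cells and 100% = gossypol-treated cells at 36 µM; higher means less SRC3-driven luciferase light from the GAL4 reporter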
NR5A2 inv ag = LRH-1 (NR5A2) inverse agonists, primary screen, cell-based, luminescence, HEK293T, StAR-luciferase reporter. Nuclear receptor subfamily 5 group A member 2 (Homo sapiens), O00482. LRH-1 transfected, 24 h. inhibition, % at 3.6 µM. hit rate 0.13% among 360,000;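 active = inhibition above the mean inhibition of all tested compounds plus 3 SD, cut at about 73% in these data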;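 also: 0% = DMSO wells and 100% = reporter-only cells lacking LRH-1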
Gal4-VP16 ctr = Gal4-VP16 luciferase reporter inhibitors, counter-screen for COUP-TFII antagonist project, cell-based, luminescence, HEK293; shares compounds with COUP-TFII inh; inhibition, % at 8.5 µM; hit rate 25% among 2,500; AID 687007, 2013; in the data active = inhibition above about 13%
NR2F2 inh conf = NR2F2 transcriptional activity inhibitors, confirmation, cell-based, luciferase reporter, HEK293, triplicate | shares compounds with COUP-TFII inh | HEK293 NGFI-A luciferase reporter, luminescence | inhibition, % at 8.5 µM | hit rate 45% among 2,500 | AID 687008, 2013;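 active = mean inhibition over three repeats above a set limit taken from the earlier primary screen, cut at about 38% in these data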;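 also: 100% = cells given the luciferase reporter alone without the COUP-TF2 vector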
* = called active by the depositor.

Results for COc1ccc(CCCc2n[nH]c(=S)o2)cc1 ?
COUP-TFII inh: 9; Gli-Sufu antag: 11; NCOA2 inhibitor: -11; NCOA1 inh: 3; NCOA3 inh: 3; NR5A2 inv ag: -6

What do the screens show for `C=C(C)C#CCNCc1ccccc1`?
COUP-TFII inh: -4; NCOA2 inhibitor: -13

Results for CC1(C(=O)Nc2ccc3[nH]ncc3c2)CCN1C(=O)Cc1ccc(-c2ccccc2)cc1 (stereo not drawn) ?
COUP-TFII inh: 47*; NCOA2 inhibitor: 25; NCOA1 inh: 2; NCOA3 inh: -11; NR5A2 inv ag: -7; Gal4-VP16 ctr: 2; NR2F2 inh conf: 22

How did CCC[C@H](/C=C/C(=O)OC(C)(C)C)Sc1ccc(OC)cc1 do in these assays?
COUP-TFII inh: -19; NCOA2 inhibitor: -26

What do the screens show for `Cc1ccc(Cl)cc1N1CCN(C(=O)CN(C2CCCCC2)S(C)(=O)=O)CC1`?
COUP-TFII inh: 40*; Gli-Sufu antag: 34; NCOA2 inhibitor: 9; NCOA1 inh: -4; NCOA3 inh: -9; NR5A2 inv ag: 12; Gal4-VP16 ctr: 3; NR2F2 inh conf: 13

What do the screens show for `Cc1cccc(-c2cccc(NC(=O)C3CCCN(C(=O)c4csc(C)n4)C3)c2)c1` (stereo not drawn)?
COUP-TFII inh: 42*; Gli-Sufu antag: 4; NCOA2 inhibitor: 7; NCOA1 inh: 19; NCOA3 inh: 7; NR5A2 inv ag: 25; Gal4-VP16 ctr: -35; NR2F2 inh conf: 18

What do the screens show for `O=C(Nc1ccn(Cc2ccccc2F)n1)c1ccc(COc2ccc(Br)cc2)cc1`?
COUP-TFII inh: 73*; Gli-Sufu antag: -20; NCOA2 inhibitor: 21; NCOA1 inh: 11; NCOA3 inh: 21; NR5A2 inv ag: 33; Gal4-VP16 ctr: -11; NR2F2 inh conf: 47*

Results for CCc1c(C)[nH]n(-c2nc(-c3ccccc3)cs2)c1=O ?
COUP-TFII inh: -17; Gli-Sufu antag: -4; NCOA2 inhibitor: -5; NCOA1 inh: -22; NCOA3 inh: -12; NR5A2 inv ag: -25

What do the screens show for `COc1cccc(OC)c1C(=O)Nc1cccc(S(=O)(=O)Nc2ccccc2Cl)c1`?
COUP-TFII inh: 13; Gli-Sufu antag: -2; NCOA2 inhibitor: 14; NCOA1 inh: -3; NCOA3 inh: 18; NR5A2 inv ag: -27

How did S=C(NCc1ccccc1)Nc1cccc2cnccc12 do in these assays?
COUP-TFII inh: 57*; Gli-Sufu antag: 65*; NCOA2 inhibitor: 7; NCOA1 inh: -13; NCOA3 inh: 15; NR5A2 inv ag: 26; Gal4-VP16 ctr: 11; NR2F2 inh conf: 36

How did CCCCOc1ccc(C(=O)n2ccc3ccc(-c4ccc5ccn(Cc6cccc(C(=O)OC)c6)c5c4)cc32)cc1 do in these assays?
COUP-TFII inh: 9; NCOA2 inhibitor: -9

How did CC(C)C[C@@H]1COc2cc(Br)ccc2S(=O)(=O)N1Cc1cn(Cc2ccc(F)cc2)nn1 do in these assays?
COUP-TFII inh: -2; NCOA2 inhibitor: 9

How did Cc1ccc(C(=O)NNC(=O)CCCN2C(=O)/C(=C/c3ccccc3Cl)SC2=S)cc1 do in these assays?
COUP-TFII inh: 47*; Gli-Sufu antag: 5; NCOA2 inhibitor: 63*; NCOA1 inh: 21; NCOA3 inh: 34; NR5A2 inv ag: 11; Gal4-VP16 ctr: 32*; NR2F2 inh conf: 33

What do the screens show for `O=C(C1CCC1)N1CCN(c2ccnc3cc(Cl)ccc23)CC1`?
COUP-TFII inh: 32; Gli-Sufu antag: 25; NCOA2 inhibitor: 22; NCOA1 inh: 18; NCOA3 inh: 33; NR5A2 inv ag: -7

How did CCc1c(-c2ccccc2F)ncn1Cc1cccc(-c2ccccc2)c1 do in these assays?
COUP-TFII inh: 44*; NCOA2 inhibitor: 2; NR5A2 inv ag: 29; Gal4-VP16 ctr: -7; NR2F2 inh conf: 7

Results for CC(Oc1ccc(Cl)cc1Cl)c1nc(-c2ccc(NC(=O)c3ccncc3)cc2)no1 (stereo not drawn) ?
COUP-TFII inh: 80*; Gli-Sufu antag: 38; NCOA2 inhibitor: -12; NCOA1 inh: 15; NCOA3 inh: 22; NR5A2 inv ag: 31; Gal4-VP16 ctr: 0; NR2F2 inh conf: 32

Results for CN(CC(=O)Nc1cccc(S(=O)(=O)N2CCCC2)c1)CC(=O)Nc1ccc(Cl)c(C(F)(F)F)c1 ?
COUP-TFII inh: 42*; Gli-Sufu antag: 28; NCOA2 inhibitor: 11; NCOA1 inh: 24; NCOA3 inh: 5; NR5A2 inv ag: 17; Gal4-VP16 ctr: 3; NR2F2 inh conf: 11

How did Cc1cc(=O)oc2cc(OCCCC[n+]3ccccc3)ccc12 do in these assays?
COUP-TFII inh: 14; Gli-Sufu antag: -9; NCOA2 inhibitor: -32; NCOA1 inh: -3; NCOA3 inh: 14; NR5A2 inv ag: 3

What do the screens show for `COc1ccc(-c2cc(C)no2)cc1S(=O)(=O)N1CCN(c2cccc(C)c2)C(C)C1` (stereo not drawn)?
COUP-TFII inh: 52*; Gli-Sufu antag: 11; NCOA2 inhibitor: 18; NCOA1 inh: 0; NCOA3 inh: 5; NR5A2 inv ag: 13; Gal4-VP16 ctr: 11; NR2F2 inh conf: 54*

What do the screens show for `CN(CCc1ccccc1)C(=O)c1cc2ccccn2n1`?
COUP-TFII inh: -9; NCOA2 inhibitor: -24

Results for O=C(OCCC12CC3CC(CC(C3)C1)C2)c1ccc(NCc2cc(O)ccc2O)cc1 ?
COUP-TFII inh: 90*; Gli-Sufu antag: 82*; NCOA2 inhibitor: 94*; NCOA1 inh: 56; NCOA3 inh: 74*; NR5A2 inv ag: 52; Gal4-VP16 ctr: 78*; NR2F2 inh conf: 101*

Results for CC(C)c1ccc(C(=O)NCCCN2CCOCC2)cc1 ?
COUP-TFII inh: -10; Gli-Sufu antag: -12; NCOA2 inhibitor: -24; NCOA1 inh: -20; NCOA3 inh: -32; NR5A2 inv ag: -6

What do the screens show for `COC(=O)c1cc(C2(c3c[nH]c4ccccc34)CCN(C(=O)OC(C)(C)C)CC2)n2ccccc12`?
COUP-TFII inh: 0; NCOA2 inhibitor: 5
